# Data reported in ChEMBL document CHEMBL3988442, “University of Dundee, Small-Polar-MMV Screening Library” (2021).
# The whole screen tested about 48,000 compounds, of which about 13,000 (27%) showed an effect of 50% or more. This is one part of the list.
# Test system: Wolbachia pipientis
# Test: Anti-Wolbachia Cell-Based Screen
# Type: functional
# Set-up: scale not given: in the data most compounds retested in dose-response had high values
# Details: 5 µM
row,SMILES,Percent Effect
1,COc1cc(C(=O)N(C)C)ccc1NC(=O)c1ccsc1,-14.53%
2,CNC(=O)CC1CC2(CCNCC2)c2cc(F)ccc21 (stereo unspecified),95.41%
3,Cc1cccc(N2CCCC2c2nc(C)ncc2CN(C)C)n1 (stereo unspecified),143.5%
4,Cc1ccc(F)c2c1CCCN2CC(=O)NC1CCS(=O)(=O)C1 (stereo unspecified),90.32%
5,O=C(NCc1ccccc1)NCC(O)c1cccc(F)c1 (stereo unspecified),95.34%
6,CC(C)N1Cc2cccc(NCC(=O)N(C)C)c2C1,-13.34%
7,COc1ccc2c(c1)c(-c1nc(C)ncc1CN)cn2C,104.6%
8,CCC(Nc1ccc(Oc2ccc(C#N)cc2OC)cc1)C(N)=O (stereo unspecified),-15.11%
9,Cc1ccc(OCC(=O)NC2CC2)nc1,-4.219%
10,COc1ccccc1Oc1ncccc1CNC(=O)C1(C)CCCNC1 (stereo unspecified),21.66%
11,CCC(O)CNC(=O)c1coc(COc2ccc3sc(C)nc3c2)n1 (stereo unspecified),7.295%
12,CC(=O)c1ccc(N2CCCC(CO)(CCc3ccccc3)C2)nc1 (stereo unspecified),11.39%
13,O=C(C1CC1)N1CCN2C[C@@H](CO)[C@H](c3ccccc3)[C@H]2C1,89.49%
14,O=c1cc(Cn2ccnc2)nc2n1CCCN(CC1CCOCC1)C2,-2.581%
15,Cn1nnnc1SCCNC(=O)CC1CCc2ccccc21 (stereo unspecified),1.963%
16,O=C(Cc1ccc(F)cc1)N1CCCCC1c1ccn2ccnc2n1 (stereo unspecified),-3.373%
17,O=c1[nH]nc2c(N3CCC(NC4CCOCC4)CC3)nccn12,113.4%
18,Cc1noc(NC(=O)c2ccc(C)c(F)c2)n1,6.644%
19,CSc1ncccc1C(=O)N1C[C@H]2CC[C@@H]1CN(c1ncccn1)C2,-10.71%
20,Cn1ccnc1-c1noc(NCc2ccc3c(c2)OCCO3)n1,-0.6068%
21,COc1ccc(F)cc1NC(=O)NCC1(CN2CCOCC2)CC1,21.38%
22,Cc1noc(C)c1CN1C[C@H](C)[C@]2(CCN(Cc3cccnc3)C2=O)C1.O=C(O)C(F)(F)F.O=C(O)C(F)(F)F,119.9%
23,CN(Cc1cccc2ncccc12)C(=O)CCn1ccc(=O)[nH]c1=O,10.3%
24,CCNC(=O)NC(=O)CNC(C)(C)c1ccc2c(c1)OCO2,117.5%
25,FC1(F)CCN(Cc2cccnc2)CC12CCN(c1cnccn1)C2.O=C(O)C(F)(F)F.O=C(O)C(F)(F)F.O=C(O)C(F)(F)F (stereo unspecified),109.7%
26,COc1ccc(CN2CC[C@@H](O)[C@@H]2Cc2ccccc2)cc1.O=C(O)C(F)(F)F,17.99%

row,SMILES,Percent Effect
1,OCCN1CCCCC1c1cc[nH]n1 (stereo unspecified),167%
2,CCCc1nc(CN2CCCC2Cn2cncn2)no1 (stereo unspecified),115.4%
3,O=C(O)C(F)(F)F.O=C([C@H]1C[C@H]2OCC[C@H]2N(C(=O)c2ccncc2)C1)N1CCCC1,-2.024%
4,CN(CC1(CO)CCCC1)c1nc2c(c(=O)[nH]1)Cc1ccccc1OC2,6.752%
5,CC(C)n1cc(S(=O)(=O)N2CCCCC2)cn1,6.255%
6,CN(C(=O)c1ccc(Cl)cc1)C1CCN(c2ccccn2)CC1,98.58%
7,CNCCN1C(=O)CC[C@H]2CN(c3ncc(F)cn3)CC[C@H]21,-2.163%
8,CN(C)c1ccc(C(=O)NCCCc2ccccn2)cn1,11.7%
9,COc1nc(C)c(C(=O)NCc2cc(N3CCOCC3)ncn2)s1,-8.084%
10,CC(C(=O)NCc1ccnc(N(C)C)c1)n1cncn1 (stereo unspecified),-16.73%
11,CN(C(=O)c1ccc[nH]1)C1CCC(NC(=O)OC(C)(C)C)CC1 (stereo unspecified),-42.92%
12,Cc1cc(CNc2ccnn2C)ccc1-n1cncn1,1.687%
13,N#Cc1cc(F)c(NCCc2ccc(S(N)(=O)=O)cc2)c(F)c1,2.812%
14,Cc1cc(NC(=O)NCC(C)O)n(C)n1 (stereo unspecified),-6.671%
15,COc1ncccc1NC(=O)N1CCOCC1C (stereo unspecified),13.85%
16,CCc1oc(C(=O)NC(C)Cc2cnccn2)cc1CN1CCCC1 (stereo unspecified),92.2%
17,O=C(O)C(F)(F)F.O=C(O)C(F)(F)F.c1csc(CN2Cc3[nH]nc(COCC4CC4)c3C2)c1,-16.32%
18,CCc1nc2n(n1)CCCC2Nc1nc(C2CC2)ns1 (stereo unspecified),8.759%
19,CC(C)CS(=O)(=O)CC(=O)N(C)Cc1ccc(OC(F)F)cc1,-10.21%
20,O=C(Nc1ccc(-n2cccn2)c(F)c1)C1CCN(C(=O)C2CC2)CC1,-6.661%
21,O=C(c1cccnc1)N1CCC(c2nc(O)cc(-c3ccncc3)n2)C1 (stereo unspecified),89.59%
22,CN(C)CCN1CC(C(=O)N2CCC(c3cccc(O)c3)CC2)CC1=O (stereo unspecified),-14.83%
23,COc1ccc(-c2nc(CCNc3nnc(C)c(C)c3C#N)co2)cc1,14.52%
24,O=C(NCC(F)(F)F)NC1CCCc2c1cnn2CCO (stereo unspecified),2.681%
25,OC(c1cccs1)C1CCN(c2ncccn2)CC1 (stereo unspecified),0.2293%
26,Cc1cc(C)n(CC2CCCCN2C(=O)c2ccc3c(c2)OCO3)n1 (stereo unspecified),-4.429%

row,SMILES,Percent Effect
1,O=C(NC1CC1)N1CCc2ccc(=O)n(CC3CC3)c2CC1,7.486%
2,O=S(=O)(NCCn1ccc(-c2ccccn2)n1)C1CC1,-6.765%
3,CCN(CC)[C@@H]1CN(Cc2ccc(C)o2)[C@@H]2CCCO[C@H]12,-8.708%
4,COC(=O)C1CCCCN1C(=O)c1ccccc1F (stereo unspecified),1.901%
5,Cc1sc(NC(=O)CN(C)S(C)(=O)=O)c(C#N)c1C,5.3%
6,COc1cc2c(nn1)CCN(CC(O)COc1ccc(C#N)cc1)C2 (stereo unspecified),-7.756%
7,Fc1cnc(N2CCCC3(CN(Cc4ccccc4)CCO3)C2)nc1.O=C(O)C(F)(F)F (stereo unspecified),8.099%
8,Cc1nc(-c2noc3ccc(C(=O)NCCN4CCOCC4)cc23)co1,-13.78%
9,O=C(C1CC1)N1CCC(Oc2ccccc2Cl)CC1,-14.42%
10,Cc1noc(C)c1CN1CCn2cc(CNC(=O)C3CCC3)nc2C1.O=C(O)C(F)(F)F,-7.774%
11,COC1CN(C(=O)COC(C)=O)CCC(=O)N(C)c2ccccc21 (stereo unspecified),92.83%
12,Cc1ccc(N2C[C@H]3CCC[C@@]3(COc3cccnc3)C2)nn1.O=C(O)C(F)(F)F.O=C(O)C(F)(F)F,-0.008691%
13,CC(C)Oc1ncc(C(=O)N2CCCC(C(=O)O)C2)cc1Cl (stereo unspecified),-16.5%
14,Cc1cc(N2CCc3c(ncn3C3CC3)C2)nc(N)n1,13.11%
15,CN(Cc1nncn1C)C(=O)c1cc(COc2ccccc2)[nH]n1,-18.45%
16,CCN(C)c1ncnc2c1CCN(C(=O)COC)CC2.O=C(O)C(F)(F)F,-4.529%
17,Cc1ccc(CN2CCN(Cc3nccn3C)[C@H]3CS(=O)(=O)C[C@H]32)o1,91.25%
18,COCC1CN(C(=O)c2cccn2C)Cc2c1cnn2CC1CC1.O=C(O)C(F)(F)F (stereo unspecified),4.422%
19,Cn1cccc1C(=O)N1CC[C@H]2[C@@H]1CCC(=O)N2CC1CC1,-7.905%
20,COc1ccc(CC(=O)N2CCN(C)c3ncccc3C2)cc1.O=C(O)C(F)(F)F,1.148%
21,N#Cc1cccc(CS(=O)(=O)NCC(O)Cc2ccccc2)c1 (stereo unspecified),-5.845%
22,CC(C)n1cnc2c1C(C(=O)NCCC#N)N(Cc1ccccc1)CC2.O=C(O)C(F)(F)F (stereo unspecified),-22.73%
23,CCCc1c(C(=O)N2CCN(c3nccc(OC)n3)CC2)cnn1C,3.097%
24,Cc1nn(C)cc1S(=O)(=O)NCC(c1ccccc1)N1CCCCCC1.Cl (stereo unspecified),112.3%
